Measurements taken from PubChem BioAssay (Tox21).
Results filed as inconclusive are left out. Values without a mark were called inactive. Activity calls are given as the source filed them. The call rests on the fitted dose curve; in most records, active means well fitted cell-killing curve with a large enough effect in the repeat runs; inconclusive means weak or mixed curves, or effect the other way; inactive means flat fitted curve, though single readings scatter.

Experiment: qHTS RealTime-Glo MT Cell Viability Assay in HepG2 cells - 0 hour (AID 1224889); further: nearly all actives have a fitted effect of over 50% in size
Conditions: RealTime-Glo luminescence; series mostly up to 76.8 µM; activity change, negative = cytotoxicity: at the top concentration
Source text: U.S. Tox21 Program National Center for Advancing Translational Sciences [NCATS] NIH Chemical Genomics Center [NCGC] U.S. Environmental Protection Agency [EPA] National Institutes of Environmental Health Sciences [NIEHS] National Toxicology Program [NTP] U.S. Food and Drug Administration [FDA] Tox21 Assay Overview: Measure of cell viability is critical in the cell-base assay. Analysis of cell viability is necessary for the characterization of cell responses to cytotoxic drugs and environmental stress. A RealTime-Glo MT Cell Viability Assay to monitor cell viability in real time of continues cell culture during 40 hours of compound treatment was used to screen Tox21 10K library compounds in HepG2 cells. The RealTime-Glo MT Cell Viability Assay is a nonlytic, homogeneous, bioluminescent method to measure cell viability in real time using a simple, plate-based method. The assay involves adding NanoLuc luciferase and a cell-permeant prosubstrate to cells in culture. Viable cells reduce the proprietary prosubstrate to generate a substrate for NanoLuc luciferase. This substrate diffuses from cells into the surrounding culture medium, where it is rapidly used by the NanoLuc Enzyme to produce a luminescent signal. The signal correlates with the number of viable cells, making the assay well suited for cytotoxicity studies.
Tox21 Assay Protocol Summary: The mixture of HepG2 cell suspension and reagents were dispensed at 600cells/6 ul/well in 1536-well tissue culture treated black solid bottom plates using a Multidrop dispenser. After the assay plates were incubated at a 37 C/5% CO2 incubator for 5 hours, 23 nL of compounds dissolved in DMSO, positive and negative controls was transferred to the assay plate by a pintool work station. The plates were incubated at 37 C for 40 hours. The luminescence intensity were measured at 0h, 8h, 16h, 24h, 32h and 40h time points using ViewLux plate reader during compound treatment.
On the % scale 0 is the no-effect control and ±100 the full control effect; potency means the concentration at half of the fitted maximal effect.

**Q.** Which activity change, negative = cytotoxicity does the source give for `CCCCCCCCCCCCCCCCBr` here?
**A.** The activity change, negative = cytotoxicity was 6.9% [at 15.8 µM].

**Q.** Which “activity change, negative = cytotoxicity” value does the source give for `CCOC(=O)OCC` here?
**A.** Its value is 4.18%.

**Q.** Which “activity change, negative = cytotoxicity” value does the source give for `C=CC(=C)CCCC(C)(C)OC(C)=O` here?
**A.** Its value is 11.1%.

**Q.** Which “activity change, negative = cytotoxicity” value does the source give for `CCCCCCOC(=O)C(C)C` here?
**A.** The value was 1.27%.

**Q.** For `COCCOC(=O)C1=C(C)NC(C)=C(C(=O)OC/C=C/c2ccccc2)C1c1cccc([N+](=O)[O-])c1` (stereo not given), which Potency is on record?
**A.** Its Potency is 6.74 µM (active).

**Q.** Which “activity change, negative = cytotoxicity” value does the source give for `Brc1cc(-c2ccc(Br)c(Br)c2Br)cc(Br)c1Br` here?
**A.** Its value is 7.67% [at 35.3 µM].

**Q.** Which “activity change, negative = cytotoxicity” value does the source give for `CCOC(=O)CC(=O)C(=O)OCC` here?
**A.** The value was -6.29%.

**Q.** Which “activity change, negative = cytotoxicity” value does the source give for `CCc1cccc(N(C)C(N)=Nc2cccc3ccccc23)c1` here?
**A.** The value was 0.497% [at 35.3 µM].

**Q.** With `CC(CCc1ccc2c(c1)OCO2)NN` (stereo not given) as the compound, how does the “activity change, negative = cytotoxicity” value read?
**A.** The value was 5.22% [at 35.3 µM].

**Q.** For `CC1CC(O)CC(C)(C)C1` (stereo not given), which “activity change, negative = cytotoxicity” value is on record?
**A.** The value was 0.679%.

**Q.** Which “activity change, negative = cytotoxicity” value does the source give for `CCCCCCCCCCCC[N+](C)(C)CC(=O)[O-]` here?
**A.** Its value is -7.15%.

**Q.** With `CC(=O)OCC(=O)[C@@]12OC(C)(C)O[C@@H]1C[C@H]1[C@@H]3C[C@H](F)C4=CC(=O)C=C[C@]4(C)[C@@]3(F)[C@@H](O)C[C@@]12C` as the compound, how does the Potency read?
**A.** The Potency was 2.68 µM (active).

**Q.** Which “activity change, negative = cytotoxicity” value does the source give for `CC(C)(C)C(=O)O` here?
**A.** The value was 3.35%.

**Q.** For `CC1=CC(O)CC(C)(C)C1` (stereo not given), which “activity change, negative = cytotoxicity” value is on record?
**A.** The value was 0.435%.

**Q.** With `COC(=O)c1cc(Cl)ccc1NS(=O)(=O)C(F)(F)F` as the compound, how does the “activity change, negative = cytotoxicity” value read?
**A.** The value was -5.76% [at 35.3 µM].

**Q.** For `CC(C)C(OC(=O)c1ccccc1)C(C)(C)COC(=O)c1ccccc1` (stereo not given), which “activity change, negative = cytotoxicity” value is on record?
**A.** The value was 0.242%.

**Q.** With `COC(=O)c1cc(S(N)(=O)=O)ccc1OC` as the compound, how does the “activity change, negative = cytotoxicity” value read?
**A.** The value was -13.1% [at 35.3 µM].

**Q.** Which “activity change, negative = cytotoxicity” value does the source give for `CC(=O)Nc1ccc(N)cc1` here?
**A.** The value was -0.189%.

**Q.** Which “activity change, negative = cytotoxicity” value does the source give for `O=C(O)c1snc(Cl)c1Cl` here?
**A.** The value was -4.39%.

**Q.** With `CCC(C)(C)C1CCC(O)CC1` (stereo not given) as the compound, how does the “activity change, negative = cytotoxicity” value read?
**A.** Its value is 9.03%.

**Q.** With `CC1=C(C=O)C(C)(C)CCC1` as the compound, how does the “activity change, negative = cytotoxicity” value read?
**A.** The value was 4.94%.

**Q.** For `COC(=O)Nc1nc2ccc(C(=O)c3cccs3)cc2[nH]1`, which “activity change, negative = cytotoxicity” value is on record?
**A.** The value was -15% [at 35.3 µM].

**Q.** With `CCCCC1C(=O)N(c2ccccc2)N(c2ccc(O)cc2)C1=O` (stereo not given) as the compound, how does the “activity change, negative = cytotoxicity” value read?
**A.** The value was -22.6% [at 35.3 µM].

**Q.** Which “activity change, negative = cytotoxicity” value does the source give for `CC(C)CCCCCCOC(=O)CCCCC(=O)OCCCCCCC(C)C` here?
**A.** Its value is 0.334%.

**Q.** Which “activity change, negative = cytotoxicity” value does the source give for `O=C(/C=C/c1ccccc1)OCCCc1ccccc1` here?
**A.** The value was -3.13%.

**Q.** With `O=C(O)c1cccc(O)c1` as the compound, how does the “activity change, negative = cytotoxicity” value read?
**A.** The value was 1.03%.

**Q.** For `C=CCOC(=O)/C=C\C(=O)OCC=C`, which “activity change, negative = cytotoxicity” value is on record?
**A.** The value was 6.61%.

**Q.** For `CCOC(=N)CC(=O)OCC`, which “activity change, negative = cytotoxicity” value is on record?
**A.** The value was 5.1%.

**Q.** Which “activity change, negative = cytotoxicity” value does the source give for `CCCOC(=O)c1ccc(N)cc1` here?
**A.** The value was 10.1% [at 35.3 µM].

**Q.** Which “activity change, negative = cytotoxicity” value does the source give for `CCCCCC=CCC=CCCCCCCCC(=O)OCC` here?
**A.** Its value is -0.858% [at 35.3 µM].

**Q.** Which “activity change, negative = cytotoxicity” value does the source give for `Cc1cc(OI)c(C(C)C)cc1-c1cc(C(C)C)c(OI)cc1C` here?
**A.** The value was -1.32% [at 35.3 µM].

**Q.** Which “activity change, negative = cytotoxicity” value does the source give for `Cc1ccccc1N1C(=O)c2cc(S(N)(=O)=O)c(Cl)cc2NC1C` (stereo not given) here?
**A.** Its value is 1.59% [at 35.3 µM].

**Q.** With `OC(CCCN1CCCCC1)(c1ccccc1)c1ccccc1` as the compound, how does the “activity change, negative = cytotoxicity” value read?
**A.** Its value is -6.49% [at 35.3 µM].

**Q.** Which “activity change, negative = cytotoxicity” value does the source give for `NC(=O)Nc1ccc(Cl)c(Cl)c1` here?
**A.** Its value is 11.5%.

**Q.** For `O=C(O)c1cccnc1C(=O)O`, which “activity change, negative = cytotoxicity” value is on record?
**A.** The value was -2.33%.

**Q.** Which “activity change, negative = cytotoxicity” value does the source give for `Cc1cc(O)c2c(O)c3c(O)cccc3cc2c1` here?
**A.** The value was -5.19% [at 35.3 µM].

**Q.** With `CCCCCCCCCCCC[N+](C)(C)CCCS(=O)(=O)[O-]` as the compound, how does the “activity change, negative = cytotoxicity” value read?
**A.** Its value is -1.44%.

**Q.** For `CC#N`, which “activity change, negative = cytotoxicity” value is on record?
**A.** Its value is 4.85%.

**Q.** For `CCCCC/C(=C\c1ccccc1)CO`, which “activity change, negative = cytotoxicity” value is on record?
**A.** The value was -20%.

**Q.** For `C/C=C(\C)C(=O)OCCC(C)CCC=C(C)C` (stereo not given), which “activity change, negative = cytotoxicity” value is on record?
**A.** Its value is -8.4%.
